Assay results from PubChem BioAssay AID720511 (Broad Institute, 2013).
Hit rate of the full screen: of about 350,000 compounds, about 1,300 (0.37%) were called active. What follows is part of a selection rich in actives, with near analogues and random picks from the rest. Unmarked numbers belong to inactive results.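 How the source made its calls: active means mean added fluorescence quench of at least 8% versus neutral control, with both replicates also reaching 8%; inconclusive means only one of the mean or replicate conditions met; inactive means mean below 8% and not both replicates reaching 8%.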

Assay: F508del CFTR correction, initial screen, CFBE line, single point (AID 720511);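 further: cells transiently co-express mutant CFTR-F508del with the halide-sensitive YFP; corrector assay measuring rescue of mutant channel to the surface after 24 h compound exposure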
Conditions: CFBE cells, YFP halide quenching, at 7.58 µM, hits give high values, % fluorescence drop versus neutral controls, stimulated with forskolin plus potentiator P3

| SMILES | activity (quench increase) |
| --- | --- |
| Cc1noc(C)c1C(=O)NCC1COc2ccccc2O1 (stereo unspecified) | 19.3% (active) |
| Cc1ccc(S(=O)(=O)N(C)C[C@H]2OCCCC[C@@H](C)Oc3ccc(NC(=O)NC4CCCCC4)cc3C(=O)N([C@H](C)CO)C[C@@H]2C)cc1 | 0.861% |
| COc1ccc(NC(=O)N(C)C[C@H]2OCCCC[C@@H](C)Oc3ccc(NS(=O)(=O)c4ccc(F)cc4)cc3C(=O)N([C@H](C)CO)C[C@H]2C)cc1 | 3.43% |
| COc1ccccc1-c1cc2nc(NCc3cccc(Cl)c3)ccn2n1 | 0.85% |
| COc1ccc(C(=O)N/N=C(\C)CC(=O)Nc2ccc(Cl)cn2)cc1 | 0.068% |
| NS(=O)(=O)c1ccc(NC(=S)Nc2ccc(Br)c(Cl)c2)cc1 | 1.17% |
| Cc1cccc(S(=O)(=O)N2C[C@@H]3[C@H](c4ccccc42)[C@H](CO)N3CC2CCOCC2)c1 | -1% |
| CC(C)(C)C(=O)OCc1nc(-c2ccc(O)c(O)c2)cs1 | 8.8% (active) |
| CCS(=O)(=O)N1CC2(CN(C(=O)c3ccc(F)cc3)[C@H](CO)c3c2c2ccc(OC)cc2n3C)C1 | 2.9% |
| C[C@H]1CN([C@@H](C)CO)S(=O)(=O)c2ccc(C3=CCCCC3)cc2O[C@@H]1CN(C)Cc1ccccc1 | -0.755% |
| CCCC#Cc1ccc2c(c1)O[C@@H](CN(C)CC1CC1)[C@@H](C)CN([C@H](C)CO)S2(=O)=O | 2.53% |
| C[C@@H]1CCCCO[C@@H](CN(C)Cc2ccncc2)[C@H](C)CN([C@@H](C)CO)C(=O)c2cc(N(C)C)ccc2O1 | -0.227% |
| COc1ccccc1-n1ccnc1SCC(=O)NC(C)(C)C | 0.912% |
| CN(c1ccc(O)cc1)c1nc(-c2cccnc2)cs1 | 3.59% |
| CO[C@@H]1CC[C@@H]2CCOc3c(C#N)cccc3C(=O)N(C)C[C@H](C)C(=O)N(C)C[C@H]1O2 | 1.86% |
| O=C(N[C@H]1CC[C@H](CCn2cc(-c3ccccc3F)nn2)O[C@@H]1CO)c1ccc2c(c1)OCO2 | -1.87% |
| CC(C)NC(=O)N(C)C[C@H]1Oc2ccc(NC(=O)Cn3cnnn3)cc2CC(=O)N([C@H](C)CO)C[C@H]1C | -1.17% |
| CCOC(=O)C(C)Oc1cccc2c(=O)n(CC(=O)NCCc3ccc(OC)c(OC)c3)ccc12 (stereo unspecified) | 2.66% |
| CC(=O)N(C)C[C@H]1Oc2ncc(-c3cccc(F)c3)cc2C(=O)N([C@@H](C)CO)C[C@H]1C | -3.71% |
| O=C1CN(S(=O)(=O)Cc2ccccc2)C[C@@H]2[C@@H](c3ccc(C#Cc4cccc(F)c4)cc3)[C@@H](CO)N12 | 9.07% (active) |
| COc1cccc(-c2ccc3c(c2)[C@H]2[C@H](CCN2C(=O)c2ccc(F)cc2)[C@@H](CO)N3)c1 | 1.42% |
| COc1ccc2c3c([nH]c2c1)[C@H](CO)N(C(=O)C1CCOCC1)CC31CN(S(C)(=O)=O)C1 | -0.365% |
| Oc1cccc(/C=N/Nc2ccc(Cl)nn2)c1O | 13.3% (active) |
| C[C@H](CO)N1C[C@H](C)[C@H](CN(C)Cc2ccc(C(F)(F)F)cc2)Oc2ccc(NS(C)(=O)=O)cc2C1=O | 3.24% |
| O=C(C[C@H]1C[C@@H]2c3cc(NC(=O)CC4CC4)ccc3O[C@@H]2[C@H](CO)O1)NCc1ccccn1 | -1.26% |
| C[C@@H](NC(=O)[C@@H]1[C@@H](CO)[C@@H]2Cn3c(ccc(C4=CCCCC4)c3=O)[C@@H]2N1C)c1ccccc1 | 1.82% |
